# Source: PubChem BioAssay AID1053184 (Broad Institute, 2014)
# Results with a measured potency or affinity are listed apart. The source made the active and inactive calls.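 How the source made its calls: active means cell killing, with a fitted half-maximal concentration at or below twice the top valid dose tested; inconclusive means flat curve between 30% and 70% signal loss, or poor fit; inactive means effect in the rising direction, plus the rest.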
# Experiment: cytotoxicity in A549 cells, dose response, cytotoxicity control, cell-based, cherry-picked samples (AID 1053184)
# Details: A549 viability, CellTiter-Glo ATP luminescence, 72 h; series mostly up to 26 µM
row,SMILES,outcome
1,C[C@H]1CNC(=O)[C@@H](Cc2ccc(C(F)(F)F)cc2)CCn2nncc2COC1,inactive
2,CNC[C@@H]1Oc2cc(C#Cc3ccccc3OC)ccc2S(=O)(=O)N([C@H](C)CO)C[C@H]1C,inactive
3,CN(C)C(=O)c1cccc(-c2ccc(C3[C@@H]4CN(Cc5ccccc5F)C[C@H]3N4)cc2)c1 (stereo partly specified),inactive
4,CO[C@@H](CN(C)Cc1cc(F)ccc1F)[C@@H](C)CN(C(=O)Nc1ccc(C(F)(F)F)cc1)[C@H](C)CO,inactive
5,COc1cccc(-c2cccc(-c3nc(C(=O)Nc4ccc(-c5ccccc5)cc4)cc4c3[C@@H](CCO)N(S(=O)C(C)(C)C)C4)c2)c1 (stereo partly specified),inactive
6,C/C=C/c1ccc([C@H]2[C@@H](CO)N3C(=O)CN(Cc4ccc(F)cc4)C[C@@H]23)cc1,inactive
7,COc1cc(CN2C[C@@H]3N[C@H](C2)C3c2ccc(-c3ccc(C#N)cc3)cc2)cc(OC)c1 (stereo partly specified),inactive
8,C[C@H](CO)N1C[C@H](C)[C@@H](CN(C)Cc2ccccc2)Oc2c(NC(=O)Cc3cn(C)c4ccccc34)cccc2C1=O,inactive
9,O=S(=O)(c1ccc(F)cc1)N1C[C@@H]2N[C@H](C1)C2c1ccc(/C=C/c2ccccc2)cc1 (stereo partly specified),inactive
10,COc1ccc2c3c(n(C)c2c1)[C@@H](CO)N(CC1CC1)CC31CN(C(=O)c2ccc3c(c2)OCO3)C1,inactive
11,N#Cc1cccc(-c2ccc(C3[C@@H]4CN(C(=O)Nc5ccc(C(F)(F)F)cc5)C[C@H]3N4)cc2)c1 (stereo partly specified),inactive
